# HT1080 IDH1KD tx: kills HT-1080 cells with IDH1 knockdown; HT-1080 IDH1 knockdown viability, ATP luminescence, 48 h; actives 2% (n = 360,000); Potency, µM (top dose mostly 46.1 µM), inactives show at the highest dose activity, negative = toxicity, actives largely listed as cytotoxic;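 also: potency is read from the fitted curve at half-maximal effect; 0% = DMSO wells and -100% = cell-free medium wells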
#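 Using the IDH1-knockdown HT-1080 line run in the same batch and compound series as the NT line, viability after 48 h at 37 °C was determined by CellTiter-Glo luminescence and expressed as % activity.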
# IL-1B inflam inh: inflammasome signaling inhibition, IL-1 beta readout. THP-1 LPS/ATP IL-1B secretion, AlphaLISA, 16 h; stronger effect = lower value. actives 4.7% (n = 360,000). AID 743279. activity change, % at 57.5 µM; in the data active = activity change below about -50%; inconclusive = mostly about -30% to -49%
#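 Secreted IL-1B measured by AlphaLISA bead assay after 16 h compound exposure of THP-1 cells; compounds (final up to 57.5 uM) added 1 h before LPS (250 ng/mL) and ATP (1.25 mM) stimulation; lower signal means less secretion.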
# HT1080-NT tox: kills 2HG-producing HT-1080-NT fibrosarcoma cells; HT-1080-NT fibrosarcoma viability, CellTiter-Glo ATP luminescence, 48 h; Potency, µM (doses to about 46.1 µM), inactives show at the top dose activity, negative = less viability, actives largely listed as cytotoxic; actives 1.6% (n = 360,000);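 also: NT is the 2HG producing partner of a matched IDH1 knockdown line; potency is read from the fitted curve at half-maximal effect; 0% = DMSO-treated cells and -100% = media-only wells without cells; nearly all actives have a fitted effect of over 55% in size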
#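 Viability by CellTiter-Glo luminescence after 48 h compound exposure at 37C of HT-1080-NT cells (750/well, RPMI, 5% FBS). % activity scaled between DMSO wells and medium-only wells, then curve-fitted and categorized by curve class.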
# TDP1 cell noCPT: qHTS for Inhibitors of human tyrosyl-DNA phosphodiesterase 1 (TDP1): qHTS in cells in absence of CPT; DT40 Tdp1-/- hTDP1 cells, no CPT, ATP luminescence, 48 h; Potency, µM (doses to about 46.2 µM), for the others: at the top dose activity change, negative = growth inhibition, usual class: inhibitors; actives 15% (n = 420,000); AID 686978, 2013; also: potency is read from the fitted curve at half-maximal effect; nearly all actives have a fitted effect of over 55% in size
#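 A cellular qHTS used chicken DT40 cells lacking endogenous Tdp1 but carrying stably transfected human TDP1. Compounds were applied without camptothecin, and cell growth kinetics were judged by ATP-dependent luminescence after ≥48 hr.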
# DT40 TDP1 CPT: growth inhibition of DT40 Tdp1-/-;hTDP1 cells with camptothecin (screen for TDP1 inhibitors). chicken DT40 Tdp1-/-;hTDP1 cells + 20 nM CPT, ATP luminescence, 48 h. Potency, µM (titrated, usually from 46.2 µM), inactives show at the top dose activity change, negative = growth inhibition, usual class: inhibitors. actives 12% (n = 420,000). AID 686979; also: potency is read from the fitted curve at half-maximal effect; nearly all actives have a fitted effect of over 55% in size
#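 Chicken DT40 Tdp1-/- cells stably complemented with human TDP1 were seeded at 400 cells/well in medium containing 20 nM camptothecin, exposed to pin-transferred compounds, and grown at 37 °C for at least 48 hr. Viability was read as ATP luminescence.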
# Active calls of the source: *; ? = inconclusive; · = no result shown; [ ] = another dose, or the depositor's remark. Shown are actives, neighbours in structure and some others; about 19% of the full set was active somewhere. Unless noted, calls follow the shape of the dose curve; as a rule, active = well fitted curve in the direction sought with a large enough effect; inconclusive = small, poorly fitted or top-dose-only effect, or another doubt; inactive = no such curve, though single readings can be large; an effect the other way counts as inactive or inconclusive. Unless noted, % is scaled to controls: 0 for no effect and ±100 for the full control effect.
SMILES,HT1080 IDH1KD tx,IL-1B inflam inh,HT1080-NT tox,TDP1 cell noCPT,DT40 TDP1 CPT
Cc1nnc(Cc2ccco2)c2n[nH]c(C)c12,1%,-1,6%,?,?
O=C(c1ccc(Br)o1)N1CCN(c2ccc3nnc(-c4ccc(F)cc4)n3n2)CC1,-1%,-3,-12%,18µM*,?
O=C(c1cc(=O)[nH]c2ccccc12)N1CCN(c2ccc([N+](=O)[O-])cc2)CC1,-3%,-11,2%,?,?
CC1CCN(CCCNC(=O)c2ccc(N3CCCC3=O)cc2)CC1,8%,0,-1%,8%,0%
CCN1C(=O)c2ccccc2S(=O)c2ccc(C(=O)NCc3ccccc3OC)cc21 (stereo not drawn),·,·,·,23µM*,?
CC1CCCCC1NC(=O)/C(C#N)=C/c1ccccc1F (stereo not drawn),18µM*,-101*,?,-100%,-104%
COc1ccccc1NS(=O)(=O)c1cccc(C(=O)NCC(c2ccc(F)cc2)N2CCOCC2)c1 (stereo not drawn),5%,-5,3%,?,?
COc1ccc(Cl)cc1/C=C/c1ccc2cccc(O)c2n1,?,93,?,?,21µM*
CC(C)Cc1nnc(NC(=O)c2ccc3c(c2)OCCO3)s1,15%,-5,16%,-2%,-23%
COc1cccc(C(=O)Nc2ccc(C(=O)c3ccncc3)cc2)c1,-26%,-10,?,?,?
COc1ccc(C[C@H]2COC(=O)[C@@H]2Cc2ccc(OC3OC(CO)C(O)C(O)C3O)c(OC)c2)cc1OC (stereo partly drawn),0%,38,-9%,21µM*,?
COCCn1c(C)cc(O)c(C(c2ccc(OC)cc2)N2CCCCC2)c1=O (stereo not drawn),·,·,·,-6%,-4%
O=C(NC1CCCC1)c1ccc2c(c1)N(Cc1ccccc1)CCS2,-6%,-5,-6%,18µM*,?
Cc1ccc(S(=O)(=O)Nc2ccccc2C(C(=O)OC(C)(C)C)C(=O)OC(C)(C)C)cc1,-10%,-4,-28%,?,?
COc1ccccc1N1CCN(c2nc(CNC(=O)c3ccccc3F)nc3ccccc23)CC1,·,·,·,8.2µM*,?
COc1ccc(CCN(C)C(=O)c2ccc(S(=O)(=O)Nc3ccccc3F)cc2)cc1OC,0%,-1,-5%,-10%,-20%
O=C(Nc1ccc(OCc2cc(=O)n3c4c(sc3n2)CCCC4)cc1)c1ccc(F)cc1,·,·,·,-10%,-3%
CC12C(=O)N(Cc3ccco3)C(=O)C1C1c3ccccc3C2c2ccccc21 (stereo not drawn),-20%,-5,-19%,23µM*,?
CN(C)c1nc(-c2cn(CCC#N)c3ccccc23)cs1,26µM*,-25,?,?,?
Cc1cc(C(=O)Nc2ccccc2)oc1C,-18%,-16,-5%,-5%,?
CCOC(=O)C(CCSC)Nc1nc(Cl)nc(Nc2ccc(Cl)cc2)n1 (stereo not drawn),-6%,4,-16%,?,-4%
Cc1ccc(S(=O)(=O)N2CCN(c3cc4c(cc3[N+](=O)[O-])n(C)c(=O)n4C)CC2)cc1,0%,-27,-6%,16µM*,?
CCCC(=O)Nc1ccc2nc(SCCOc3ccccc3)sc2c1,·,·,·,?,-17%
COc1cc(C(=O)N/C(=C/c2ccc(F)cc2)C(=O)NC(C(=O)O)c2ccccc2)cc(OC)c1OC (stereo not drawn),-8%,-4,-9%,-3%,-13%
Cc1ccc(NC(=O)c2noc(C(C)C)c2[N+](=O)[O-])cc1,?,-21,-11%,18µM*,13µM*
SMILES,HT1080 IDH1KD tx,IL-1B inflam inh,HT1080-NT tox,TDP1 cell noCPT,DT40 TDP1 CPT
Cc1c(C(=O)NCc2ccco2)sc2nc(-c3ccccc3)cn12,?,-15,?,?,?
O=C(NNc1ccccc1[N+](=O)[O-])Nc1ccc(Cl)c(Cl)c1,18µM*,-93*,18µM*,?,?
CC(=O)c1ccc(NS(=O)(=O)c2cc(-c3cnc(C4CC4)o3)ccc2C)cc1,?,66,21µM*,?,13µM*
CC1Cc2ccccc2N1C(=O)C1CC(=O)N(c2ccccc2)C1 (stereo not drawn),-2%,-20,-13%,-24%,-16%
O=C(C[C@H]1C[C@@H]2c3cc(NS(=O)(=O)c4ccccc4)ccc3O[C@@H]2[C@H](CO)O1)NC1CCCC1,10%,7,0%,-26%,-28%
CC(=O)Nc1ccc(C2=NNC(=Nc3cccc(S(=O)(=O)N(C)C)c3)SC2)cc1,?,-79*,?,5.8µM*,6.5µM*
Cc1ccc(NC(=O)COC(=O)CCC(=O)c2ccc(C(C)(C)C)cc2)c([N+](=O)[O-])c1,18%,-1,9%,15µM*,?
CC1CCCC(NC(=O)C2CC(=O)N(Cc3ccccc3)C2)C1C (stereo not drawn),11%,26,19%,25%,-4%
Cc1ccc(-c2nn(-c3ccc(F)cc3)cc2C(=O)NCCCN2CCCC2=O)cc1,-2%,16,-1%,-81%,0.21µM*
Fc1ccc(NC(=S)N2CCN(c3cccc(C(F)(F)F)c3)CC2)cc1,-14%,8,-3%,13µM*,21µM*
O=[N+]([O-])c1ccc(/C=C/c2nc3ccc([N+](=O)[O-])cc3[nH]2)cc1,30%,-9,2%,4.1µM*,5.8µM*
O=C(OCc1cnc(Cl)s1)c1ccccc1Cl,6%[9.24 µM],-5,6%,-7%,-9%
O=c1c2c3c(sc2ncn1-n1cccc1)CCCCC3,-3%,?,-7%,?,-15%
Cc1nc(C)c(C(=O)NNC(=O)c2ccc(Br)cc2)s1,7%,22,8%,-29%,-7%
COc1ccc(/C=N/OCC(=O)Nc2cc(C)on2)cc1OC,6%,-4,6%,-29%,9%
CCCCCCn1nc(C(=O)OCC(=O)c2c(N)n(C)c(=O)n(C)c2=O)c2ccccc2c1=O,4%,?,1%,18µM*,21µM*
Cc1ccc(-c2nc3cc(NC(=O)c4cc5ccccc5o4)ccc3o2)cc1Cl,·,·,·,?,-2%
O=C(CC(SCCO)c1ccc(F)cc1)c1ccco1 (stereo not drawn),8%,-27,1%,16µM*,18µM*
COc1c2ccccc2nc2occc12,·,·,·,2%,5%
O=C(CSc1nc(Nc2ccccc2)nc(N2CCOCC2)n1)Nc1ccccc1Cl,-4%,-7,-6%,11µM*,16µM*

# Source: PubChem
